{"source": "PubChem BioAssay (EPA / NIEHS)", "note": "Active and inactive are the calls of the source. How the source made its calls: active means hit-call score of the fitted dose curve at least 0.9, where 1 is the maximum; inactive means score below 0.9.", "data": [{"assay": "ATG_BRE_CIS: Attagene CIS-FACTORIAL HepG2 Assay for human Bone Morphogenetic Protein (BMP) Response Element (BRE) (AID 2282933)", "conditions": "HepG2 BMP response element reporter, Attagene transcription factor profiling; actives raise or lower the signal", "method": "ATG_CIS is a cell-based, multiplexed-readout assay that uses HepG2, a human liver cell line, with measurements taken at 24 hours after chemical dosing in a 24-well plate.ATG_BRE_CIS is one of 52 assay component(s) measured or calculated from the ATG_CIS assay. It is designed to make measurements of mRNA induction, a form of inducible reporter, as detected with fluorescence intensity signals by Reverse transcription polymerase chain reaction (RT-PCR) and Capillary electrophoresis technology.Data from the assay component ATG_BRE_CIS was analyzed into 1 assay endpoint. This assay endpoint, ATG_BRE_CIS, was analyzed with bidirectional fitting relative to DMSO as the negative control and baseline of activity. Using a type of inducible reporter, measures of mRNA for gain or loss-of-signal activity can be used to understand the reporter gene at the transcription factor-level as they relate to the gene SMAD1. Furthermore, this assay endpoint can be referred to as a primary readout, because this assay has produced multiple assay endpoints where this one serves a reporter gene function. To generalize the intended target to other relatable targets, this assay endpoint is annotated to the dna binding intended target family, where the subfamily is Smad protein.\nHuman liver HepG2 cells are transiently transfected with multiple reporter transcription units (MRTUs) in 6-well plates using FuGene 6 reagent (Roche; 3 ml FuGene/1 mg DNA). The MRTU constructs are regulated by a cis-regulating element (promoter). […] A major difference between the CIS and TRANS system is that in CIS activities of endogenous TFs are measured, whereas the TRANS assay evaluates changes in activities of exogenous, chimeric NR-Gal4 proteins. […] At the end of 24 hour incubation, total RNA was isolated using TriZol reagent (Invitrogen). The isolated RNA is then reverse-transcribed using oligo(dT) primer and Mo-MLV reverse transcriptase (Invitrogen) with DNAse I (Ambion) treatment for 30 min. The one-tenth of the produced cDNA was amplified by PCR using Taq DNA polymerase (Invitrogen) and two reporter sequence-specific primers. The PCR products were fluorescently labeled by primer extension with 6-arboxyfluorescein (6-FAM) 5'-labeled reporter sequence-specific primer (2 min at 95 C, 20 s at 68 C and 10 min at 72 C) and these products were digested with 5U of HpaI (New England Biolabs) for 2h at 37 C. The fragments were purified using Qiaquick PCR columns (Qiagen), analyzed on an ABI 3130xL genetic analyzer (Applied Biosystems) with peak positions identified by using a set of X-rhodamine (ROX)-labeled MapMarker1000 molecular weight standards (BioVentures). The raw capillary electrophoresis data was processed using Attagraph software (Attagene).", "values": [{"smiles": "COP(=S)(OC)Oc1ccc([N+](=O)[O-])c(C)c1", "AC50": "32.7 µM (active)"}, {"smiles": "OC(c1ccc(Cl)cc1)(c1ccc(Cl)cc1)C(Cl)(Cl)Cl", "outcome": "inactive"}, {"smiles": "CCOP(=O)(OCC)Oc1nc(Cl)c(Cl)cc1Cl", "outcome": "inactive"}, {"smiles": "CS(=O)(=O)c1ccc(C(=O)C2C(=O)CCCC2=O)c([N+](=O)[O-])c1", "outcome": "inactive"}, {"smiles": "CC(C)Oc1cccc(NC(=O)c2ccccc2C(F)(F)F)c1", "AC50": "9.92 µM (active)"}, {"smiles": "CCNC(=O)NC(=O)C(C#N)=NOC", "outcome": "inactive"}, {"smiles": "CCCN(CC)CC1COC2(CCC(C(C)(C)C)CC2)O1", "note": "(stereo not given)", "AC50": "22.2 µM (active)"}, {"smiles": "CCCCC(C#N)(Cn1cncn1)c1ccc(Cl)cc1", "note": "(stereo not given)", "outcome": "inactive"}, {"smiles": "Cc1c(COC(=O)[C@@H]2[C@H](/C=C(\\Cl)C(F)(F)F)C2(C)C)cccc1-c1ccccc1", "outcome": "inactive"}, {"smiles": "CCCC(=NOCC)C1=C(O)CC(CC(C)SCC)CC1=O", "note": "(stereo not given)", "outcome": "inactive"}, {"smiles": "CCSC(=O)N1CCCCCC1", "outcome": "inactive"}, {"smiles": "CNC(=O)Oc1cccc2ccccc12", "AC50": "23.6 µM (active)"}, {"smiles": "N#Cc1c(Cl)cccc1Cl", "outcome": "inactive"}, {"smiles": "CCC(C)n1c(=O)[nH]c(C)c(Br)c1=O", "note": "(stereo not given)", "outcome": "inactive"}, {"smiles": "COc1ccc(-c2ccccc2)cc1NNC(=O)OC(C)C", "AC50": "2.32 µM (active)"}, {"smiles": "COP(=S)(OC)SCn1nnc2ccccc2c1=O", "AC50": "13.3 µM (active)"}, {"smiles": "O=P(O)(O)CCCl", "outcome": "inactive"}, {"smiles": "O=c1n(Cl)c(=O)n(Cl)c(=O)n1Cl", "outcome": "inactive"}, {"smiles": "CCOc1cc(C(C)(C)C)ccc1C1COC(c2c(F)cccc2F)=N1", "note": "(stereo not given)", "outcome": "inactive"}, {"smiles": "COc1cc(OC)nc(NC(=O)NS(=O)(=O)c2ncccc2OCC(F)(F)F)n1", "outcome": "inactive"}, {"smiles": "CNC(=O)N(C)c1nnc(C(C)(C)C)s1", "outcome": "inactive"}, {"smiles": "O=C(Nc1ccccc1-c1ccc(Cl)cc1)c1cccnc1Cl", "outcome": "inactive"}, {"smiles": "CCCCC(O)(Cn1cncn1)c1ccc(Cl)cc1Cl", "note": "(stereo not given)", "AC50": "33.3 µM (active)"}, {"smiles": "N#CN=C1SCCN1Cc1ccc(Cl)nc1", "outcome": "inactive"}, {"smiles": "Cc1ccc(N=CN(C)C=Nc2ccc(C)cc2C)c(C)c1", "outcome": "inactive"}, {"smiles": "Cn1c(-c2ccccc2)cc(-c2ccccc2)[n+]1C", "outcome": "inactive"}, {"smiles": "CC1(C)CON(Cc2ccccc2Cl)C1=O", "outcome": "inactive"}, {"smiles": "O=C(O)c1c(Cl)ccc2cc(Cl)cnc12", "outcome": "inactive"}, {"smiles": "CCOc1nc(F)cc2nc(S(=O)(=O)Nc3c(Cl)cccc3Cl)nn12", "outcome": "inactive"}, {"smiles": "CCOP(=S)(OCC)Oc1nc(Cl)n(C(C)C)n1", "outcome": "inactive"}, {"smiles": "C=CCOC(=O)C(C)(C)OC(=O)c1cc(-n2c(=O)cc(C(F)(F)F)n(C)c2=O)ccc1Cl", "outcome": "inactive"}, {"smiles": "C=C(C)CN(CC)c1c([N+](=O)[O-])cc(C(F)(F)F)cc1[N+](=O)[O-]", "outcome": "inactive"}, {"smiles": "COc1cc(Cl)c(OC)cc1Cl", "outcome": "inactive"}, {"smiles": "COCC(C)N(C(=O)CCl)c1c(C)csc1C", "note": "(stereo not given)", "outcome": "inactive"}, {"smiles": "COC(=O)NS(=O)(=O)c1ccc(N)cc1", "outcome": "inactive"}, {"smiles": "CC(C)NC(=O)N1CC(=O)N(c2cc(Cl)cc(Cl)c2)C1=O", "outcome": "inactive"}, {"smiles": "CC(C)N1C(=O)c2ccccc2NS1(=O)=O", "outcome": "inactive"}, {"smiles": "Nc1cnn(-c2ccccc2)c(=O)c1Cl", "outcome": "inactive"}, {"smiles": "CCOC(=O)C(C)OC(=O)c1cc(Oc2ccc(C(F)(F)F)cc2Cl)ccc1[N+](=O)[O-]", "note": "(stereo not given)", "AC50": "17.8 µM (active)"}, {"smiles": "Cc1cnc(C2=NC(C)(C(C)C)C(=O)N2)c(C(=O)O)c1", "note": "(stereo not given)", "outcome": "inactive"}]}]}
